Molecules are shown by their SMILES. Records with an inconclusive call do not appear. Where a call stands in place of a potency, no number is given. The source made the active and inactive calls. The call rests on the fitted dose curve; in most records, active means well fitted inhibition curve with a large enough effect; inconclusive means small, poorly fitted or top-dose-only effect; inactive means no such curve, though single readings can be large or run the other way.

We go through 37 compounds from PubChem BioAssay AID1347147 (National Center for Advancing Translational Sciences (NCATS), 2019).
Potency means the concentration at half of the fitted maximal effect.

N-terminal Xaa-Pro-Lys N-methyltransferase 1 (Homo sapiens), sequence (Q9BV86 whole entry, looked up): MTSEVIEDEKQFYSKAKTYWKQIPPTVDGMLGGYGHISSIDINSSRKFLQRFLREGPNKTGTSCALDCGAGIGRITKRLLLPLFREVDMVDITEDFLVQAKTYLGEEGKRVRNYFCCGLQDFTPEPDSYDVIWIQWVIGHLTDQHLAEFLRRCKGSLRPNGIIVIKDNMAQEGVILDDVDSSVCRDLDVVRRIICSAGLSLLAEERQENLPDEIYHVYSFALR

For this assay, the target named is N-terminal Xaa-Pro-Lys N-methyltransferase 1 (Homo sapiens) (UniProt Q9BV86). The experiment in a line: qHTS Assay for Inhibitors of N-terminal methyltransferase 1 (NTMT1): MTaseGlo Confirmatory Screen, Round 2. Particulars: NTMT1 enzyme, MTase-Glo SAH luminescence; series mostly up to 57.4 µM. The method in brief:
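Luminescent MTase-Glo readout of SAH formed in 30 min at RT by 125 nM NTMT1, 100 µM SAM and 1 µM SPKRIA substrate, after ~15 min compound preincubation. Percent inhibition versus no-enzyme and DMSO controls was Hill-fitted.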
On the technique in general: Quantitative high-throughput screening tests each substance at several concentrations.
In the case of `Nc1ncnc2c1ncn2[C@@H]1O[C@H](COP(=O)(O)OP(=O)(O)OC[C@H]2OC(O)[C@H](O)[C@@H]2O)[C@@H](O)[C@H]1O` (some centres not stated), the Potency result is “inactive”.
Then `O=C1NC(=O)C(=Cc2ccc(-c3ccc(F)cc3O)o2)S1`, with 35.5 µM (active); and `CN(C)CCCN1c2ccccc2Sc2ccc(C(F)(F)F)cc21`, with “inactive”.
For `COc1ccc(/C=C2\COc3ccc(C)cc3C2=O)cc1O` the value was “inactive”; for `Nc1c(S(=O)(=O)O)cc(Nc2ccc(Nc3nc(Cl)nc(Nc4ccc(S(=O)(=O)O)cc4)n3)c(S(=O)(=O)O)c2)c2c1C(=O)c1ccccc1C2=O`, 31.6 µM (active).
For `CC(C)(C)c1ccc(S(=O)(=O)/C=C\C#N)cc1` the value was “inactive”.
`Nc1[nH]c(=O)nc2c1ncn2C1OC(CO)C(O)C1O` (configuration not stated): the Potency entry was “inactive”.
Then `COc1cc(/C=C(\C#N)C(=O)c2ccc(O)c(O)c2)cc(I)c1O`, with “inactive”.
`COc1cc(/C=C(\C#N)C(=O)Nc2nnc(C(F)(F)F)s2)ccc1OCc1ccc(C(F)(F)F)cc1C(F)(F)F`: the Potency result is “inactive”.
In the case of `N[C@@H](Cc1ccc(O)c(O)c1)C(=O)O`, the Potency entry was “inactive”.
On to `Oc1cc2c(cc1O)CN(C(=S)NCCc1ccc(Cl)cc1)CCC2`, for which the Potency result was “inactive”.
For `O=c1c(O)c(-c2ccc(O)c(O)c2)oc2cc(O)cc(O)c12` the value was “inactive”; for `Cc1nn(-c2ccccc2)c(C)c1/C=N/N1CCN(Cc2ccccc2)CC1`, “inactive”; for `Cc1[nH]c(=O)c(C#N)cc1-c1ccc2nccn2c1`, “inactive”.
As to `C#CCN(C)CCCOc1ccc(Cl)cc1Cl`, the Potency entry was “inactive”.
For `CC(Cc1ccc(O)c(O)c1)C(C)Cc1ccc(O)c(O)c1` (configuration not stated), the Potency is 35.5 µM (active).
With `N.N.O=C(O)C1(C(=O)O)CCC1.[Pt]`, the Potency result was “inactive”.
In the case of `CC(C)NC[C@H](O)c1ccc(O)c(O)c1`, the Potency entry was “inactive”.
`CN1CCN(CCCN2c3ccccc3Sc3ccc(Cl)cc32)CC1`: the Potency result was “inactive”.
For `Oc1ccccc1O` the value was “inactive”.
For `CN1Cc2c(N)cccc2C(c2ccccc2)C1` (configuration not stated) the value was “inactive”; for `Cc1ccc(O)c(N=Nc2ccccc2)n1`, 14.1 µM (active).
`O=c1[nH]c(=S)[nH]c(-c2ccccc2)c1Cc1c(O)ccc2ccccc12`: the Potency result is “inactive”.
Then `O=[N+]([O-])c1ccc2c(c1)S(=O)(=O)C=C2`, with “inactive”; and `O=c1c(-c2ccc(O)cc2)coc2cc(O)cc(O)c12`, with “inactive”.
Then `O=c1oc(Cl)c(Cl)c2ccccc12`, with “inactive”.
For `CCCCCCCCCCCCCCCCCC(=O)OC(CC(=O)O)C[N+](C)(C)C` (configuration not stated) the value was “inactive”; for `Clc1ccc(N2CCN(Cc3c[nH]c4ncccc34)CC2)cc1`, “inactive”; for `Oc1ccc(Cn2cc[nH]c2=S)cc1`, “inactive”.
For `NC[C@@H]1O[C@H](c2ccccc2)Cc2c1ccc(O)c2O`, the Potency entry was “inactive”.
For `Nc1nc(Cl)nc2c1ncn2[C@@H]1O[C@H](COP(=O)(O)OP(=O)(O)OP(=O)(O)O)[C@@H](O)[C@H]1O` the value was “inactive”; for `Cc1cccc(C2CN(C)CCc3c2cc(O)c(O)c3Cl)c1` (configuration not stated), “inactive”.
For `O=C1c2c(O)cc(O)cc2OC(c2ccc(O)c(O)c2)C1O` (configuration not stated) the value was “inactive”; for `CSc1ccc2c(c1)N(CCC1CCCCN1C)c1ccccc1S2` (configuration not stated), “inactive”; for `OCC1OC(n2cnc3c(NCc4ccco4)ncnc32)C(O)C1O` (configuration not stated), “inactive”.
`O=[N+]([O-])c1ccc(CNc2nc(NCc3cccc(C(F)(F)F)c3)nc3nc[nH]c23)cc1`: the Potency entry was “inactive”.
Then `CC#C[C@]1(O)CC[C@H]2[C@@H]3CCC4=CC(=O)CCC4=C3[C@@H](c3ccc(N(C)C)cc3)C[C@@]21C`, with “inactive”.
